Assay in all cases: DAPPL (digital affinity profiling via proximity ligation, sequencing); 10 mM Tris-HCl pH 7.5, 50 mM NaCl, 1 mM DTT, 4% glycerol, room temperature, 30 min; GST-TFs on glutathione beads, 16-mer random dsDNA library, 0.1% formaldehyde crosslink after washing; high values mean tight binding
Common to all, as to conditions: protein: recombinant; tags: N-terminal GST; dsDNA, one strand shown

The target of one experiment is T1, FLI1 (Homo sapiens, UniProt Q01543 1-452).
T1 sequence: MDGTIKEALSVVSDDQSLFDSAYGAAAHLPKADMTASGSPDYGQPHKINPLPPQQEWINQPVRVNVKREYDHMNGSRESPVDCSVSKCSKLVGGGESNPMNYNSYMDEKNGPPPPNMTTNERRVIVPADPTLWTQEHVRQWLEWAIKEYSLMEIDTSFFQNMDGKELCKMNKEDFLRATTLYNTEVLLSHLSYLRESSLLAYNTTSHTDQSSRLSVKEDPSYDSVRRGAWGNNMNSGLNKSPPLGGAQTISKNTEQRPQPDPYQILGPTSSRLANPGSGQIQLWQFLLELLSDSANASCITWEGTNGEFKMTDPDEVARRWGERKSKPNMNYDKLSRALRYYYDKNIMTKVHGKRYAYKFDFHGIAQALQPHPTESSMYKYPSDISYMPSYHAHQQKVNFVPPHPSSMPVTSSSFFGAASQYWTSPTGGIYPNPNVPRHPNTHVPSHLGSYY
A digest of the protocol:
(§1)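 Pools of DNA-barcoded human transcription factors, expressed in yeast as GST fusions on glutathione beads and combined with a tag-only sample, were incubated with 200 nmole of a 16-mer random double-stranded DNA library. Incubation took 30 min at room temperature in Tris/NaCl/DTT/glycerol buffer and was followed by washing, 0.1% formaldehyde crosslinking, proximity ligation (BsaI/T4 ligase, 1 h, 37 °C), PCR amplification and sequencing on an Illumina NextSeq500. Binding signal is the ratio of a hexamer's read frequency for a factor to its frequency for the tag-only sample.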

A further experiment concerns the target T2, ELK1 (Homo sapiens, UniProt P19419 1-428).
T2 sequence: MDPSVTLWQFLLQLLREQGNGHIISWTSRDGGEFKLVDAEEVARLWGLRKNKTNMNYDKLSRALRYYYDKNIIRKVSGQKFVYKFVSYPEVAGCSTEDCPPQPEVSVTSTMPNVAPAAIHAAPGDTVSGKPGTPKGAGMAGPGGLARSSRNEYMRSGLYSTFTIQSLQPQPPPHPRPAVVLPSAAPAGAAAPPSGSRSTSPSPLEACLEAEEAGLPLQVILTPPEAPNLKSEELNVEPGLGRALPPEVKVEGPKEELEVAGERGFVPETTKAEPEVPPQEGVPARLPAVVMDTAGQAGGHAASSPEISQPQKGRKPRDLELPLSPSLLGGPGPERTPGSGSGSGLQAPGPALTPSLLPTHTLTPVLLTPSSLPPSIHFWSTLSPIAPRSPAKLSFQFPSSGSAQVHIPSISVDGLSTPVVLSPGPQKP
In short, it runs like this: as §1

A further experiment addresses T3, GABPA (Homo sapiens, UniProt Q06546 1-454).
T3 sequence: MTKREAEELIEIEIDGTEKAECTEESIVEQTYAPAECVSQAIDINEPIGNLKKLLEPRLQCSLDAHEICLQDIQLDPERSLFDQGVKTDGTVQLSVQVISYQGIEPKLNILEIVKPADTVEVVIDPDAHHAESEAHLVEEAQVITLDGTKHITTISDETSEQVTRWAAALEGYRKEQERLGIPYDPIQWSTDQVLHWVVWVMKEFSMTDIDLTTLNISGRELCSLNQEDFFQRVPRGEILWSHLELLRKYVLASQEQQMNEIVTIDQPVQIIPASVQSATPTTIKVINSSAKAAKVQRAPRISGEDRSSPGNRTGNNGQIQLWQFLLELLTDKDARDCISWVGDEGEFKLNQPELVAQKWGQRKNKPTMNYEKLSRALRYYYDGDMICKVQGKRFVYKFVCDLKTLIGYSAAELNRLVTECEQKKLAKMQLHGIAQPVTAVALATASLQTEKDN
A digest of the protocol: as §1

The target in the next experiment is T4, ERG (Homo sapiens, UniProt P11308 1-479).
T4 sequence: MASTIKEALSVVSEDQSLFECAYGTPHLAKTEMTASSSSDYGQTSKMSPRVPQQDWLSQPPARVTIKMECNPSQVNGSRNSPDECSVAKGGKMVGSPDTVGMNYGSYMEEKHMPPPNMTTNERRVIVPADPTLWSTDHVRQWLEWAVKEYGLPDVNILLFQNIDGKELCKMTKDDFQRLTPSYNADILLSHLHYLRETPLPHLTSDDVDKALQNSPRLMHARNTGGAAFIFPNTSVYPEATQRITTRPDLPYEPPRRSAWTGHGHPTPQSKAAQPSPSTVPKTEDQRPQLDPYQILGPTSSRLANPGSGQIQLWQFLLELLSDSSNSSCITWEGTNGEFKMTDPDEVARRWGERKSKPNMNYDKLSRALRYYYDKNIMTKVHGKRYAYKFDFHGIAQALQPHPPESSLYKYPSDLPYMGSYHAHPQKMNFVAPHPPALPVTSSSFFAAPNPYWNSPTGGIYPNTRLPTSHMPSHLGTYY
In short, it runs like this: as §1

For the next experiment, the target named is ELF1 (Homo sapiens, UniProt P32519 1-619). A digest of the protocol: as §1
In another experiment the target is T5, EHF (Homo sapiens, UniProt Q9NZC4 1-300).
T5 sequence: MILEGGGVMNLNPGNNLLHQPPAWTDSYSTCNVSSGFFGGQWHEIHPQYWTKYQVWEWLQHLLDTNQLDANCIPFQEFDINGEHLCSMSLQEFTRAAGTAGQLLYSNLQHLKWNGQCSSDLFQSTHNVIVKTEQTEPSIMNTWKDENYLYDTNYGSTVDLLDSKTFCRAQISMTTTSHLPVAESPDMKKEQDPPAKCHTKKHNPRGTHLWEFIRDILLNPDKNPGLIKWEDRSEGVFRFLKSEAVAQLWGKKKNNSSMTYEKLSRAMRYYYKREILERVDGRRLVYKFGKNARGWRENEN
A digest of the protocol:
as §1

A further experiment concerns the target SPI1 (Homo sapiens, UniProt P17947 1-270). In short, it runs like this:
as §1

The target of the next experiment is SPIB (Homo sapiens, UniProt Q01892 1-262). A digest of the protocol:
as §1

The next experiment deals with T6, ELK3 (Homo sapiens, UniProt P41970 1-407).
T6 sequence: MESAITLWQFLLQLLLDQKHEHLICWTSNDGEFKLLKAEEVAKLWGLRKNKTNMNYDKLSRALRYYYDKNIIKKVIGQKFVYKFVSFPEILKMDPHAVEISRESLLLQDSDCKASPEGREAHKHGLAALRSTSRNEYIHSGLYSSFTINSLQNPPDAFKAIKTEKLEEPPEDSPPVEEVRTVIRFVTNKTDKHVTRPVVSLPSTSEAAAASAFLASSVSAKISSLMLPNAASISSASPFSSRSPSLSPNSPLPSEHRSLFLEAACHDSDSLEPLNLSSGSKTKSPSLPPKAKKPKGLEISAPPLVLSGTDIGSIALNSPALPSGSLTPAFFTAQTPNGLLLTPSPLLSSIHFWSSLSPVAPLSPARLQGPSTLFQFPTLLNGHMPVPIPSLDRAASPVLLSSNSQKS
A digest of the protocol:
as §1

SPIB, sequence (Q01892 whole entry): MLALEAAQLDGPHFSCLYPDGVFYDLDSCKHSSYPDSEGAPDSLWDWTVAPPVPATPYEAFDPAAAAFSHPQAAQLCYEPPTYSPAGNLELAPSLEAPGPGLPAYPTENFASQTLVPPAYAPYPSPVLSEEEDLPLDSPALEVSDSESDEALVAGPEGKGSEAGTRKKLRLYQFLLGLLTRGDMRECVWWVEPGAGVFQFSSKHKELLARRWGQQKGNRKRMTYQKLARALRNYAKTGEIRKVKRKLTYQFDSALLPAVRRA
ELF1, sequence (P32519 whole entry): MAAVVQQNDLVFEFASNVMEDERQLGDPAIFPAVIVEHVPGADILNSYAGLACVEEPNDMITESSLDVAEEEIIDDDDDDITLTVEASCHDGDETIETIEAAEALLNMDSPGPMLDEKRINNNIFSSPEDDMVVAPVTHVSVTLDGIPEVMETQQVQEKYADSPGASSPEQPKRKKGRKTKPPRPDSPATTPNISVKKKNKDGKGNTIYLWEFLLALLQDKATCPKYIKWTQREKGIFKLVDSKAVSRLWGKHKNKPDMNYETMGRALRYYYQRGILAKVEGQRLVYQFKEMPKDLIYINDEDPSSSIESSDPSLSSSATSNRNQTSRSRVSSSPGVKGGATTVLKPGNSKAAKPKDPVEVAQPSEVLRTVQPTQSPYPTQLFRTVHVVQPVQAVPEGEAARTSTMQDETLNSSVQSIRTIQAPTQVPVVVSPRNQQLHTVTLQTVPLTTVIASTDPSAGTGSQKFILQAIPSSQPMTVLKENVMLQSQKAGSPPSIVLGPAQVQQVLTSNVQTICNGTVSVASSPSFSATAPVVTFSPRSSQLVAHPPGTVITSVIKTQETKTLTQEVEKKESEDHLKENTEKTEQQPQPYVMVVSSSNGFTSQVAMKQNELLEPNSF

As to CTGCGA, the binding signal with FLI1 is 1.25 fold enrichment (6-mer frequency, TF over GST control); with ELK1 it was 1.31 fold enrichment (6-mer frequency, TF over GST control); in the experiment with GABPA, 1.34 fold enrichment (6-mer frequency, TF over GST control); with ERG, 1.29 fold enrichment (6-mer frequency, TF over GST control); in the experiment with ELF1, 1.32 fold enrichment (6-mer frequency, TF over GST control); in the experiment with EHF it was 1.26 fold enrichment (6-mer frequency, TF over GST control). Moreover, the binding signal in the experiment with SPI1 was 1.33 fold enrichment (6-mer frequency, TF over GST control); in the experiment with SPIB, 1.45 fold enrichment (6-mer frequency, TF over GST control); in the experiment with ELK3, 1.19 fold enrichment (6-mer frequency, TF over GST control).

As to TTTAAC, the binding signal in the experiment with FLI1 is 1.18 fold enrichment (6-mer frequency, TF over GST control); with ELK1, 1.16 fold enrichment (6-mer frequency, TF over GST control); with GABPA, 1.08 fold enrichment (6-mer frequency, TF over GST control); with ERG it was 1.13 fold enrichment (6-mer frequency, TF over GST control); with ELF1 it was 1.21 fold enrichment (6-mer frequency, TF over GST control); with EHF, 1.1 fold enrichment (6-mer frequency, TF over GST control). The binding signal is 1.19 fold enrichment (6-mer frequency, TF over GST control) in the experiment with SPI1; 1.14 fold enrichment (6-mer frequency, TF over GST control) with SPIB; 1.21 fold enrichment (6-mer frequency, TF over GST control) with ELK3.

For the sequence CTCTTG, the binding signal with FLI1 is 1.4 fold enrichment (6-mer frequency, TF over GST control); with ELK1 it was 1.33 fold enrichment (6-mer frequency, TF over GST control); with GABPA, 1.41 fold enrichment (6-mer frequency, TF over GST control); in the experiment with ERG, 1.29 fold enrichment (6-mer frequency, TF over GST control); with ELF1, 1.36 fold enrichment (6-mer frequency, TF over GST control); with EHF, 1.3 fold enrichment (6-mer frequency, TF over GST control). Also, the binding signal with SPI1 is 1.3 fold enrichment (6-mer frequency, TF over GST control); with SPIB, 1.43 fold enrichment (6-mer frequency, TF over GST control); with ELK3, 1.53 fold enrichment (6-mer frequency, TF over GST control).

For the sequence AATGTA, the binding signal with FLI1 is 1.19 fold enrichment (6-mer frequency, TF over GST control); with ELK1, 1.09 fold enrichment (6-mer frequency, TF over GST control); with GABPA it was 1.1 fold enrichment (6-mer frequency, TF over GST control); with ERG, 1.17 fold enrichment (6-mer frequency, TF over GST control); with ELF1, 1.16 fold enrichment (6-mer frequency, TF over GST control); with EHF, 1.22 fold enrichment (6-mer frequency, TF over GST control). Further, the binding signal with SPI1 is 1.12 fold enrichment (6-mer frequency, TF over GST control); with SPIB it was 1.2 fold enrichment (6-mer frequency, TF over GST control); in the experiment with ELK3, 1.17 fold enrichment (6-mer frequency, TF over GST control).

As to TCCCGG, the binding signal in the experiment with FLI1 was 2.29 fold enrichment (6-mer frequency, TF over GST control); in the experiment with ELK1 it was 2.07 fold enrichment (6-mer frequency, TF over GST control); with GABPA, 2.14 fold enrichment (6-mer frequency, TF over GST control); in the experiment with ERG it was 2.22 fold enrichment (6-mer frequency, TF over GST control); with ELF1 it was 2.12 fold enrichment (6-mer frequency, TF over GST control); in the experiment with EHF, 2.19 fold enrichment (6-mer frequency, TF over GST control). In addition, the binding signal in the experiment with SPI1 is 2.01 fold enrichment (6-mer frequency, TF over GST control); in the experiment with SPIB it was 2.43 fold enrichment (6-mer frequency, TF over GST control); in the experiment with ELK3 it was 1.96 fold enrichment (6-mer frequency, TF over GST control).

In the case of ATCGAT, the binding signal with FLI1 was 1.16 fold enrichment (6-mer frequency, TF over GST control); with ELK1 it was 1.1 fold enrichment (6-mer frequency, TF over GST control); with GABPA it was 1.19 fold enrichment (6-mer frequency, TF over GST control); in the experiment with ERG it was 1.15 fold enrichment (6-mer frequency, TF over GST control); in the experiment with ELF1, 1.15 fold enrichment (6-mer frequency, TF over GST control); with EHF it was 1.19 fold enrichment (6-mer frequency, TF over GST control). For the same sequence, the binding signal with SPI1 is 1.21 fold enrichment (6-mer frequency, TF over GST control); with SPIB, 1.12 fold enrichment (6-mer frequency, TF over GST control); in the experiment with ELK3, 1.1 fold enrichment (6-mer frequency, TF over GST control).

In the case of TTCCGA, the binding signal in the experiment with FLI1 is 1.64 fold enrichment (6-mer frequency, TF over GST control); in the experiment with ELK1, 1.62 fold enrichment (6-mer frequency, TF over GST control); with GABPA it was 1.43 fold enrichment (6-mer frequency, TF over GST control); with ERG, 1.66 fold enrichment (6-mer frequency, TF over GST control); in the experiment with ELF1 it was 1.44 fold enrichment (6-mer frequency, TF over GST control); with EHF, 1.71 fold enrichment (6-mer frequency, TF over GST control). In addition, the binding signal with SPI1 is 1.62 fold enrichment (6-mer frequency, TF over GST control); in the experiment with SPIB, 1.44 fold enrichment (6-mer frequency, TF over GST control); in the experiment with ELK3 it was 1.68 fold enrichment (6-mer frequency, TF over GST control).

TTATGG: the binding signal was 1.42 fold enrichment (6-mer frequency, TF over GST control) with FLI1; 1.39 fold enrichment (6-mer frequency, TF over GST control) with ELK1; 1.39 fold enrichment (6-mer frequency, TF over GST control) in the experiment with GABPA; 1.3 fold enrichment (6-mer frequency, TF over GST control) in the experiment with ERG; 1.3 fold enrichment (6-mer frequency, TF over GST control) with ELF1; 1.46 fold enrichment (6-mer frequency, TF over GST control) with EHF. The binding signal is 1.34 fold enrichment (6-mer frequency, TF over GST control) with SPI1; 1.44 fold enrichment (6-mer frequency, TF over GST control) with SPIB; 1.39 fold enrichment (6-mer frequency, TF over GST control) in the experiment with ELK3.

These data come from paper PMC7862700, “An all-to-all approach to the identification of sequence-specific readers for epigenetic DNA modifications on cytosine”.
